Laboratory results from publication PMC4336329 (PLoS ONE, 2015).
About 14,000 (4.5%) of roughly 310,000 compounds showed an effect of 50% or more. Effects have a minus sign here. What follows is part of a selection rich in strong results, with near analogues and random picks from the rest.

These compounds were tested against human ether-à-go-go-related gene (hERG) potassium channel (human, UniProt Q12809) (assay: primary screen, population patch clamp on CHO cells stably expressing hERG; higher = less effect of the substance).
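Note: peak tail current of the secondary pulse compared with the same well before compound.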

Chain of human ether-à-go-go-related gene (hERG) potassium channel (Q12809 whole entry, looked up): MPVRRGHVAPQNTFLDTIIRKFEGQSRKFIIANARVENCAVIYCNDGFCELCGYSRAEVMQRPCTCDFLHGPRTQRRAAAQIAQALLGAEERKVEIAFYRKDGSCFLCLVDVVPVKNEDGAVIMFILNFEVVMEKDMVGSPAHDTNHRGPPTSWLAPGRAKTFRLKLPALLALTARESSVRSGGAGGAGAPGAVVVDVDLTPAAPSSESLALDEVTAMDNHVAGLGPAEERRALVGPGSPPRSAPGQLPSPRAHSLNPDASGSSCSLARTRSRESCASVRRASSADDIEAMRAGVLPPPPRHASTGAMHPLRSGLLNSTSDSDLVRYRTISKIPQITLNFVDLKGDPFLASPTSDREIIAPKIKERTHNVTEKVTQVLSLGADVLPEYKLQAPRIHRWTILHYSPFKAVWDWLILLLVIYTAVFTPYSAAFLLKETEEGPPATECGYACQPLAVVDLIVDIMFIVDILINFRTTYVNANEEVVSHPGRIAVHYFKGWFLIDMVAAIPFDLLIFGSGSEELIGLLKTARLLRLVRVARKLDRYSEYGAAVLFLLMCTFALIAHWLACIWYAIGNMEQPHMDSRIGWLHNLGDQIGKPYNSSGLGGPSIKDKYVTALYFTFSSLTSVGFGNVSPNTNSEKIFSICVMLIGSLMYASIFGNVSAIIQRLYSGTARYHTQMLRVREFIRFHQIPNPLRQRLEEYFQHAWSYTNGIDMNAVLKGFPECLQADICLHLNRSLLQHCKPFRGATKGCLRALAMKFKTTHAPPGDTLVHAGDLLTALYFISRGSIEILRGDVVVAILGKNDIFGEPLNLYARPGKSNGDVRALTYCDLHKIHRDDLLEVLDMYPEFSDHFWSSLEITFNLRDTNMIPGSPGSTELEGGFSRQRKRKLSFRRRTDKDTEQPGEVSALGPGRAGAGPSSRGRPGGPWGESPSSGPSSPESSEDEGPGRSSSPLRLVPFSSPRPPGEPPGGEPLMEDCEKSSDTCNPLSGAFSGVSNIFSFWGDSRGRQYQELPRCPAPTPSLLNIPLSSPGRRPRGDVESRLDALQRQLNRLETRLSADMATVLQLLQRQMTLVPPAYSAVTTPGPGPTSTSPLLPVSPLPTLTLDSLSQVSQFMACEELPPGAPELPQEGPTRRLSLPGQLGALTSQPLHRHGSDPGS

Compared with `CC(=O)c1ccc(NC(=O)C(C)Nc2ccc(Cl)cc2)cc1` (centres unmarked), `CC(=O)Nc1ccc(OC(=O)Oc2ccc(NC(C)=O)cc2)cc1` is higher in “hERG current change (%, negative = inhibition) at 10uM” value: -4.45% for the first, 0.315% for the second.

First: Cc1nc(C(=O)NNC(=O)Nc2ccc(Cl)cc2)cs1
Second: O=C(NC(=S)Nc1cccnc1Cl)c1ccc(Cl)cc1
The “hERG current change (%, negative = inhibition) at 10uM” value of the first is lower: -0.711% for the first, 15.5% for the second.

Compared with `CCN(CC)S(=O)(=O)c1cccc(-c2cn3cc(C)ccc3n2)c1`, `Cc1ccc(N(Cc2ccco2)C(=O)c2cccc(S(=O)(=O)N(C)C)c2)cc1` is lower in “hERG current change (%, negative = inhibition) at 10uM” value: -9.87% for the first, -21.5% for the second.

Compared with `O=C(Nc1cccnc1Oc1ccc(Cl)cc1)c1cccc2ccccc12`, `CCc1ccccc1NC(=O)c1cc(-c2cccc(O)c2)on1` is higher in “hERG current change (%, negative = inhibition) at 10uM” value: 3.61% for the first, 12.7% for the second.

First: COCCC(=O)N1CCC(Oc2ccc(C(=O)N3CCC(N(C)C)C3)cc2)CC1 (centres unmarked)
Second: COc1ccc(NC(=S)NN2C(C)CCCC2C)cc1 (centres unmarked)
The “hERG current change (%, negative = inhibition) at 10uM” value of the first is higher: 20.7% for the first, 16.6% for the second.

First: Cc1ccc(Nc2nc(N)nc(CN3CCN(Cc4ccccc4)CC3)n2)cc1Cl
Second: Cc1ccc(Nc2nc(N)nc(CN3CCN(c4ccccc4)CC3)n2)cc1Cl
The “hERG current change (%, negative = inhibition) at 10uM” value of the first is lower: -76.4% for the first, -66.4% for the second.

Going from `Cc1ccc(Nc2nc(N)c3ccccc3n2)cc1Cl.Cl` to `Cl.Fc1ccccc1Nc1nc(Cl)nc(Cl)n1`, the “hERG current change (%, negative = inhibition) at 10uM” value falls from 9.26% to 7.69%.

First: CCCCN(C(=O)CNC(=O)c1ccco1)C(C(=O)NC1CCCC1)c1ccc(OC)cc1 (centres unmarked)
Second: O=C(NC1CCCC1)c1ccccc1OCc1ccccc1
The “hERG current change (%, negative = inhibition) at 10uM” value of the first is higher: -20.1% for the first, -39.6% for the second.

First: NC(=O)CC(NC(=O)c1ccc(Br)cc1)c1ccc(N2CCN(c3ccc(F)cc3)CC2)c([N+](=O)[O-])c1 (centres unmarked)
Second: O=C(NCc1ccc(F)cc1)c1cccc(S(=O)(=O)N2CCOCC2)c1
The “hERG current change (%, negative = inhibition) at 10uM” value of the first is higher: 6.16% for the first, -25.4% for the second.

First: CC1(C)NC(C)(C)c2nonc2/C1=N\O
Second: CCCOC(=O)CSc1nc(N2CCOCC2)c2c(c1C#N)CC(C)(C)OC2
The “hERG current change (%, negative = inhibition) at 10uM” value of the first is higher: -1.78% for the first, -40.5% for the second.

Going from `CCn1c2c(c3cc(C(=O)O)ccc31)CCCC2=O` to `Cc1ccc(C(=O)NCc2ccc(Cl)cc2)cc1S(=O)(=O)N1CCCCC1`, the “hERG current change (%, negative = inhibition) at 10uM” value falls from 18.5% to -0.995%.

Compared with `CSc1nccc(N/N=C/c2ccccc2)n1`, `O=C(CSc1ccccc1)Nc1nccs1` is lower in “hERG current change (%, negative = inhibition) at 10uM” value: 23.9% for the first, -3.78% for the second.

Going from `CC(=O)/C=C(\C)Nc1ccccc1O` to `Cc1ccccc1NC(=O)C1C2CCCCC21` (centres unmarked), the “hERG current change (%, negative = inhibition) at 10uM” value falls from 21.3% to 6.99%.

Compared with `COc1ccc(C(=O)/C=C/Nc2ccccn2)cc1`, `COc1cccc(C(=O)Nc2cnn(C(C)C)c2)c1` is higher in “hERG current change (%, negative = inhibition) at 10uM” value: 2.01% for the first, 9.94% for the second.

First: O=C(NC1CCCc2c1cnn2-c1cc(F)cc(F)c1)c1cc[n+]([O-])cc1 (centres unmarked)
Second: O=C(NC1CCCc2c1cnn2-c1cc(F)cc(F)c1)c1ccncc1 (centres unmarked)
The “hERG current change (%, negative = inhibition) at 10uM” value of the first is higher: -37.1% for the first, -64.1% for the second.

Going from `C=CCC(=O)NC1CCCc2c1cnn2-c1cc(F)cc(F)c1` (centres unmarked) to `CSCC(=O)NC1CCCc2c1cnn2-c1cc(F)cc(F)c1` (centres unmarked), the “hERG current change (%, negative = inhibition) at 10uM” value rises from -75.7% to -12.6%.

First: Cn1nccc1C(=O)NC1CCCc2c1cnn2-c1cc(F)cc(F)c1 (centres unmarked)
Second: O=C(NC1CCCc2c1cnn2-c1cc(F)cc(F)c1)c1ccccn1 (centres unmarked)
The “hERG current change (%, negative = inhibition) at 10uM” value of the first is higher: -45.2% for the first, -52.4% for the second.

Going from `O=C(NC1CCCc2c1cnn2-c1ccccc1F)c1ccccn1` (centres unmarked) to `O=C(NC1CCCc2c1cnn2-c1ccc(F)cc1F)c1ccccn1` (centres unmarked), the “hERG current change (%, negative = inhibition) at 10uM” value falls from 5.09% to 1.82%.

Going from `O=C(CCc1ccncc1)NC1CCCc2c1cnn2-c1cc(F)cc(F)c1` (centres unmarked) to `O=C(CCc1ccncc1)NC1CCCc2c1cnn2-c1ccc(F)cc1F` (centres unmarked), the “hERG current change (%, negative = inhibition) at 10uM” value rises from -56.5% to -12.5%.

First: Cc1cccc(-n2ncc3c2CCCC3NC(=O)CCc2ccncc2)c1C (centres unmarked)
Second: CCN(CC)CC(=O)NC1CCCc2c1cnn2-c1cc(F)cc(F)c1 (centres unmarked)
The “hERG current change (%, negative = inhibition) at 10uM” value of the first is higher: 4.95% for the first, -9.77% for the second.

First: OCC(O)C(O)C(O)C(O)C1NCCS1 (centres unmarked)
Second: CC(C)CC(NC(=O)C1CCC(C)CC1)C(=O)NCc1ccccn1 (centres unmarked)
The “hERG current change (%, negative = inhibition) at 10uM” value of the first is lower: 0.867% for the first, 18% for the second.

First: O=C1CSC(c2ccc(Cl)cc2)N1C1CCCCC1 (centres unmarked)
Second: O=C(C1CCCCC1)N1CCN(c2ccccc2F)CC1
The “hERG current change (%, negative = inhibition) at 10uM” value of the first is lower: -14.4% for the first, -7.04% for the second.

Compared with `Cc1cc2cc(CN(Cc3ccc4c(c3)OCO4)C(=O)c3ccco3)c(=O)[nH]c2cc1C`, `CN(C)S(=O)(=O)c1cccc(C(=O)N(Cc2ccc(F)cc2)Cc2ccco2)c1` is lower in “hERG current change (%, negative = inhibition) at 10uM” value: -25% for the first, -52.3% for the second.

Going from `ClCc1ncc(-c2ccc(Cl)cc2)o1` to `CC(C)N(Cc1cnn(C)c1)Cc1nc(-c2ccc(Cl)cc2)no1`, the “hERG current change (%, negative = inhibition) at 10uM” value falls from 33.5% to 3.63%.

First: CN(Cc1cccs1)C(=O)c1cccc(S(=O)(=O)N2CCCCCC2)c1
Second: CN(Cc1cccs1)C(=O)c1ccc(S(=O)(=O)N2CCCCC2)cc1
The “hERG current change (%, negative = inhibition) at 10uM” value of the first is lower: -59.9% for the first, -18.8% for the second.

Compared with `O=C(c1cccc(S(=O)(=O)N2CCOCC2)c1)N(Cc1ccco1)Cc1cccs1`, `O=C(c1ccc(S(=O)(=O)N2CCOCC2)cc1)N(Cc1ccco1)Cc1cccs1` is higher in “hERG current change (%, negative = inhibition) at 10uM” value: -68.5% for the first, -44.5% for the second.

Going from `CCN(Cc1cccs1)C(=O)c1cccc(S(=O)(=O)N2CCN(C)CC2)c1` to `CN1CCN(S(=O)(=O)c2cccc(C(=O)N(C)Cc3cccs3)c2)CC1`, the “hERG current change (%, negative = inhibition) at 10uM” value rises from -14.1% to -7.83%.

Compared with `O=C(c1cccc(S(=O)(=O)N2CCOCC2)c1)N(Cc1ccc(F)cc1)Cc1ccco1`, `O=C(NCc1ccco1)c1cccc(S(=O)(=O)N2CCOCC2)c1` is higher in “hERG current change (%, negative = inhibition) at 10uM” value: -88.4% for the first, -4.97% for the second.

Compared with `CN(C)S(=O)(=O)c1cccc(C(=O)NCc2ccco2)c1`, `Cc1ccc(C)c(NC(=O)CCNS(=O)(=O)c2ccc3[nH]c(=O)oc3c2)c1` is higher in “hERG current change (%, negative = inhibition) at 10uM” value: 10.7% for the first, 11.4% for the second.

Compared with `COc1ccc(/C=N/NC(=O)c2ccncc2)cc1Cn1nc([N+](=O)[O-])c(Br)c1C`, `C=CCNC(=O)c1ccc2c3n(nc2c1)-c1ccc(C)cc1CO3` is higher in “hERG current change (%, negative = inhibition) at 10uM” value: -49.4% for the first, -24.6% for the second.

Compared with `O=C(Oc1cccc(-c2cnc3ccccc3n2)c1)c1ccco1`, `O=C(NCCOc1ccccc1)c1cc2ccccc2o1` is higher in “hERG current change (%, negative = inhibition) at 10uM” value: -5.02% for the first, -2.6% for the second.

First: O=C(CNC(=O)c1ccccc1Cl)NC1CCN(Cc2ccccc2)CC1
Second: CCOc1ccccc1C(=O)NC1CCN(Cc2ccccc2)CC1
The “hERG current change (%, negative = inhibition) at 10uM” value of the first is higher: 13.1% for the first, -46.6% for the second.

Going from `Cl.O=C(NC1CCN(Cc2ccccc2)CC1)c1ccccc1OCc1ccccc1` to `O=C(NC1CCN(Cc2ccccc2)CC1)c1ccccc1OCc1ccccc1Cl`, the “hERG current change (%, negative = inhibition) at 10uM” value rises from -69.3% to -69.2%.

Compared with `O=C(O)c1ccccc1OCc1ccccc1Cl`, `O=C(c1ccccc1)N1N=C(C(F)(F)F)CC1(O)c1ccccc1` (centres unmarked) is higher in “hERG current change (%, negative = inhibition) at 10uM” value: 6.55% for the first, 10.6% for the second.

First: CC(C)N1CC23C=CC(O2)C(C(=O)OCc2ccccc2)C3C1=O (centres unmarked)
Second: Cc1ccc(NC(=O)C2Cc3ccccc3C(=O)O2)cc1 (centres unmarked)
The “hERG current change (%, negative = inhibition) at 10uM” value of the first is lower: 3.29% for the first, 13% for the second.

Compared with `COc1cc(NS(=O)(=O)c2ccc(N/C=C(\C=O)c3nc4cc(Cl)ccc4o3)cc2)nc(OC)n1`, `COc1ccccc1N1CCN(c2ncc(C(=O)N3CCN(c4cccc(Cl)c4)CC3)c3ccccc23)CC1` is lower in “hERG current change (%, negative = inhibition) at 10uM” value: -2.34% for the first, -10.7% for the second.

Going from `CCO[C@H]1OC(C(=O)O)=C[C@@H](C(C)(C)C)[C@@H]1CCCO` to `Cc1ccc(C(=O)OCC(=O)Nc2cc(C(C)(C)C)nn2-c2ccccc2)c(O)c1`, the “hERG current change (%, negative = inhibition) at 10uM” value falls from 7.12% to -8.07%.

Going from `O=C(Nc1ccc2ccccc2c1)NC1CCS(=O)(=O)C1` (centres unmarked) to `O=C(Nc1ccccc1C(F)(F)F)C1CCN(C(=O)c2cccs2)CC1`, the “hERG current change (%, negative = inhibition) at 10uM” value rises from 6.88% to 10.5%.

First: O=C(CSc1nncs1)Nc1cc(-c2ccccc2)nn1-c1ccccc1
Second: COCCNc1nnc(SCC(=O)Nc2cc(-c3ccccc3)nn2-c2ccccc2)s1
The “hERG current change (%, negative = inhibition) at 10uM” value of the first is higher: -39.1% for the first, -50.9% for the second.

First: Cc1nnc(SCC(=O)Nc2cc(C(C)(C)C)nn2-c2ccccc2)s1
Second: CC(C)(C)c1cc(NC(=O)CSc2nnc(N)s2)n(-c2ccccc2)n1
The “hERG current change (%, negative = inhibition) at 10uM” value of the first is higher: -12.9% for the first, -29.1% for the second.

Going from `COCCNc1nnc(SCC(=O)Nc2nnc(-c3ccccc3)o2)s1` to `CC(C)(C)c1cc(NC(=O)CSc2nnc(NCc3ccccc3)s2)n(-c2ccccc2)n1`, the “hERG current change (%, negative = inhibition) at 10uM” value falls from 21.8% to -50.1%.

Compared with `CC(C)(C)c1cc(NC(=O)COC(=O)c2ccc(O)cc2O)n(-c2ccccc2)n1`, `O=C(COC(=O)c1ccc(O)cc1O)Nc1cc(-c2ccccc2)nn1-c1ccccc1` is higher in “hERG current change (%, negative = inhibition) at 10uM” value: -79.3% for the first, -9.42% for the second.

Compared with `O=C(Nc1nc2c(F)cccc2s1)C1CC1`, `CC1CCCC(C)N1NC(=S)Nc1ccc(OC(F)F)cc1` (centres unmarked) is lower in “hERG current change (%, negative = inhibition) at 10uM” value: -8.38% for the first, -68.3% for the second.

First: Cn1c(=O)cc(OCC(=O)N2CCN(Cc3ccc4c(c3)OCO4)CC2)c2ccccc21
Second: O=C(CC1C(=O)NCCN1Cc1ccc(-c2ccccc2)cc1)NCCOc1cccnc1 (centres unmarked)
The “hERG current change (%, negative = inhibition) at 10uM” value of the first is lower: -33.4% for the first, -25.9% for the second.

With `CCOc1ccc(NC(=S)NN2C(C)CCCC2C)cc1` (centres unmarked) the “hERG current change (%, negative = inhibition) at 10uM” value was 6.62%.
